Measured values taken from PubChem BioAssay.
Calls of active or inactive are those of the source. Unless noted, the rule behind the calls is not given here.

What was measured:
[1] = tested on: XIP peptide (Xip251-270) binding; test: small-molecule binders of XIP peptide, primary screen, biochemical, small-molecule microarray, fluorescence 635/667 nm, 0.1 µg/mL protein (AID 1182); conditions: fluorescent protein binding, 635 nm, higher = more signal, called active from +8 up or from −8 down
[2] = tested on: XIP peptide (Xip251-270); test: small-molecule binders of XIP peptide, primary screen, biochemical, small-molecule microarray, fluorescence 635/667 nm, 0.5 µg/mL protein (AID 1183); conditions: small-molecule microarray binding, fluorescence 635 nm; higher = more signal
[3] = Plasmodium falciparum growth inhibition, primary screen, strain 3D7, DAPI fluorescence, 100 nL (AID 1184);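 note: parasites grown inside human red blood cells in medium with human serum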; conditions: P. falciparum 3D7 growth, 3 d, higher = more signal
[4] = target: Homeobox protein Hox-A13 (Mus musculus) (UniProt Q62424); test: inhibitors of HoxA13-DNA binding, primary screen, biochemical, fluorescence polarization, labeled oligonucleotide (AID 1185); conditions: 15 min, higher = more signal, called active from +8 up or from −8 down
Homeobox protein Hox-A13 (Mus musculus), sequence (Q62424 whole entry, looked up): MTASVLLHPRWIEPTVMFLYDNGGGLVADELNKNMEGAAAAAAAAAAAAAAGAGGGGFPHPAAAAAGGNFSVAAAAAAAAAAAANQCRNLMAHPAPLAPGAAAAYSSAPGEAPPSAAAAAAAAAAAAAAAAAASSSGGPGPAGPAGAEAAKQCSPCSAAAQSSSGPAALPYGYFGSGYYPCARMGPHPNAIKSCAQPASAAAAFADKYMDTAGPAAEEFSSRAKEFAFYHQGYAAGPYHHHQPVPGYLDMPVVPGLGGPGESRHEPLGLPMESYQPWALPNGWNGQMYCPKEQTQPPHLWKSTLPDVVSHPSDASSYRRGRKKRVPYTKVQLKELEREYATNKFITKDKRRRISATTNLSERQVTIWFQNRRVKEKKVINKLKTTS

[5] = inhibitors of hydroxyurea-induced Chk1 phosphorylation, primary screen, imaging, HeLa, phospho-Chk1 antibody, percent positive cells (AID 1186); conditions: hydroxyurea-induced phospho-Chk1 immunofluorescence imaging, higher = more signal
[6] = inhibitors of hydroxyurea-induced Chk1 phosphorylation, primary screen, imaging, HeLa, phospho-Chk1 nuclear intensity (AID 1187); conditions: hydroxyurea-induced phospho-Chk1 immunofluorescence imaging, higher = more signal

Row | SMILES | composite z-score [1] | composite z-score [2] | z-score [3] | z-score [4] | z-score [5] | z-score [6]
1 | O=C1O[C@@H](c2ccccc2)[C@@H](c2ccccc2)N2[C@@H](c3ccc(O)cc3)[C@]3(C(=O)Nc4ccc(C#CC5=CCCCC5)cc43)[C@@H](C(=O)Nc3nc4ccccc4s3)[C@H]12 | 0.433 (inactive) | 0.708 | -0.775 | 3.56 (inactive) | -0.315 (inactive) | -0.363 (inactive)
2 | COCCCNC(=O)[C@@H]1c2ccccc2C(=O)N(Cc2cc(F)cc(C(F)(F)F)c2)[C@H]1c1ccc(CO)cc1 | -0.0408 (inactive) | -0.0784 | -0.288 | -2.79 (inactive) | 0.0176 (inactive) | -0.299 (inactive)
3 | CCN(CC)c1ccc(N2CC=CC34O[C@@H]5/C=C\CCCOC(=O)C5[C@H]3C(=O)N(CCCCCO)[C@@H]4C2=O)cc1 (stereo partly drawn) | -0.0261 (inactive) | 0.0595 | 1.98 | -5.15 (inactive) | -0.0764 (inactive) | 0.34 (inactive)
4 | COC(=O)c1ccc(OC)c(/C=C\CC(CCc2ccccc2)OC(=O)c2ccncc2)c1 (stereo not drawn) | -0.661 (inactive) | -0.329 | -0.687 | -2.52 (inactive) | 0.0946 (inactive) | 0.459 (inactive)
5 | COCC(=C=CC[C@@H](O)c1ccccc1OCCO)C[C@@H](O)c1ccccn1 | 0.416 (inactive) | 0.76 | -0.991 | -6.18 (inactive) | 0.413 (inactive) | 0.289 (inactive)
6 | CCOC(=O)C[C@H]1[C@H](OC(=O)c2ccccc2-c2ccccc2)[C@@H](NC(=O)c2ccccc2)c2cc(OCCCO)ccc2N1C(=O)Cc1ccc(OC)cc1 | -0.231 (inactive) | -0.73 | -0.375 | -2.77 (inactive) | 0.237 (inactive) | 0.356 (inactive)
7 | O=C1N(CCS(=O)(=O)c2ccccc2)c2ccccc2[C@H]2OC(c3ccc(OCCCO)cc3)=N[C@@]12CCS(=O)(=O)c1ccccc1 | 2.51 (inactive) | 0.776 | -2.05 | 0.758 (inactive) | 0.109 (inactive) | 0.545 (inactive)
8 | C=C(CCCC)/C(=C/C[C@H](OC(=O)c1ccncc1)c1ccc(CO)o1)c1cc(C(=O)OC)ccc1OC | 0.948 (inactive) | 0.71 | -0.138 | -5.29 (inactive) | -0.52 (inactive) | -1.02 (inactive)
9 | CCOC(=O)C[C@H]1[C@H](OC(=O)c2ccc(C(=O)c3ccccc3)cc2)[C@@H](NC(=O)C2CCCCC2)c2cc(OCCCO)ccc2N1C(=O)Cc1ccc(OC)cc1 | 0.963 (inactive) | 0.242 | -1.12 | -2.28 (inactive) | 0.542 (inactive) | -0.129 (inactive)
10 | COC(=O)C(CC#Cc1ccc2c(c1)[C@]1(C(=O)N2)[C@H](c2ccc(O)cc2)N2[C@H](c3ccccc3)[C@H](c3ccccc3)OC(=O)[C@H]2[C@@H]1C(N)=O)C(=O)OC | -0.609 (inactive) | -2.27 | 0.38 | 0.452 (inactive) | -0.174 (inactive) | -0.279 (inactive)
11 | Cc1ccccc1C(O)C1C=CC2C(=O)N(C)C(=O)C2N1Nc1ccc([N+](=O)[O-])cc1[N+](=O)[O-] (stereo not drawn) | 3.99 (inactive) | 0.476 | 0.368 | -4.08 (inactive) | 0.348 (inactive) | -0.0828 (inactive)
12 | C[C@@H]1ON(c2ccccc2)[C@H](c2ccccc2)[C@H]1C(=O)N1C(=O)OC[C@H]1Cc1ccccc1 | 0.0959 (inactive) | 0.351 | -1.96 | -1.4 (inactive) | -0.673 (inactive) | -0.308 (inactive)
13 | [N-]=[N+]=Nc1ccccc1[C@H]1OC(c2ccc(OCCCO)cc2)=N[C@@]1(Cc1ccccc1)C(=O)NCc1ccccc1 | 1.39 (inactive) | 0.596 | -2.24 | -2.71 (inactive) | -0.684 (inactive) | -0.5 (inactive)
